# WT yeast gro inh = growth inhibition of WT yeast, mitochondrial fusion screen | mitochondrial fusion phenotypic screen, WT strain | inhibition, % at 10 µM | hit rate 2.1% among 190,000; in the data active = inhibition above about 58%; tested in S. cerevisiae
# Lmaj promast = reduces viability of Leishmania major promastigotes; resazurin fluorescence viability; inhibition, % at 10 µM; hit rate 9% among 200,000; AID 1063; in the data active = inhibition above about 50%;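 also: promastigotes grown with compound for 44 hours at 28 °C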
# RAM network inh = yeast RAM network inhibition. S. cerevisiae dse1pr::URA3 reporter, 5-FOA growth OD615, 2 d; analog-sensitive cbk1-as2 kinase mutant strain. inhibition, % at 50 µM. hit rate 1.8% among 190,000. AID 868;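 active = inhibition above a set limit, 3 SD over mean compound inhibition, cut at about 8.4% in these data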;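 also: 0% = DMSO-only wells with no growth and 100% = 10 µM 1-NA-PP1 full growth; inhibition rescues growth on 5-FOA so higher OD means more RAM inhibition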
# CHOP inh = blocks CHOP induction under ER stress. CHO-K1 CHOP-promoter luciferase, tunicamycin-induced, 15-18 h. inhibition, % at 10 µM. hit rate 3.8% among 220,000;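 active = compounds that reduced the stress-induced luciferase reporter signal by more than about 70% of percent inhibition, limit read from the data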;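 also: 0% = tunicamycin plus vehicle and 100% = wells without tunicamycin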
# * hit, by the source's call; / = not tested or not shown; ! = repeats disagree. An excerpt weighted towards active compounds, which were near 13% of everything screened.
SMILES,WT yeast gro inh,Lmaj promast,RAM network inh,CHOP inh
COc1ccc(-c2noc(CSc3nnc(Cc4ccccc4)n3-c3ccc(Cl)cc3)n2)cc1,60*,18,10*,48
COc1ccc(N(CC(=O)Nc2ccc3c(c2)OCO3)S(=O)(=O)c2ccc(C)cc2)cc1OC,2,63*,5,-13
COc1ccc(-c2n[nH]c(C)c2-c2cc(OC)ccc2O)cc1,-9,7,1,40
CCOc1cc(C)cc2oc(=O)cc(-c3ccccc3)c12,35,5,2,48
OC1(c2ccc(Cl)c(Cl)c2)C[n+]2ccccc2N1Cc1ccccc1 (centres undefined),/,/,/,-32
CCn1cc([N+](=O)[O-])c(C(=O)Nc2ccc3c(c2)OCCO3)n1,3,1,1,-3
CC1(C)CC2CC(C)(CN2S(=O)(=O)c2ccc(C(=O)Nc3cc(S(=O)(=O)N4CCOCC4)ccc3Cl)cc2)C1 (centres undefined),7,99*,3,22
c1ccc(Oc2cccc(CN3CCOCC3)c2)cc1,-2,100*,1,5
Cc1oc(C)c2c(=O)ccc3c(c12)OC(N)=C(C#N)C3c1ccccc1Cl (centres undefined),-10,11,8.8*,81*
CC1(C)CC(=O)C(N=Nc2cc(Cl)c(Cl)c(Cl)c2)=C(O)C1,7,-3,2,44
CN(Cc1cn(C)nc1-c1ccc(Oc2ccccc2)cc1)CC1COCCO1 (centres undefined),9,85*,1,22
Cc1ccc(Sc2ccc(CN3CCCC3)cc2[N+](=O)[O-])cc1,46,82*,0,0
Cc1cc(C)nc(/N=C(\N)Nc2ccc(-c3ccccc3)cc2)n1,7,98*,4,56
CCOc1cc(CNc2ncc(-c3ccc(OC)cc3)n2C)ccc1O,-2,65*,-1,20
COc1cc(-n2c(-c3ccccc3)n[nH]c2=S)c(OC)cc1Cl,10,59*,3,-8
OC(COc1ccc(OCC(O)CN2CCCCCC2)cc1)CN1CCCCCC1 (centres undefined),-10,30,1,-6
CN(Cc1cc(=O)n2ccsc2n1)c1ccccc1,-6,3,0,-7
CC1CCC2C(=O)N(c3ccc(Cc4ccncc4)cc3)C(=O)C2C1 (centres undefined),1,9,-1,36
c1cncc(-c2nc(NCCCN3CCOCC3)c3c4c(sc3n2)CCC4)c1,2,68*,2,-25
CCc1cccc(C)c1NC(=O)CO/N=C(\C)c1cc2ccccc2o1,8,70*,7,42
O=C1CN(C(=O)COc2ccc(Br)cc2Br)c2ccccc2N1,7,17,4,24
O=C(CSc1nnc(COc2ccccc2)o1)c1ccccc1,-7,-1,6,-5
O=C(N/N=C/c1ccccc1)c1sccc1OCc1ccc(F)cc1,6,92*,0,-19
CSc1nc(-c2ccco2)nn1C(=O)c1ccccc1,3,-6,0,18
COC(=O)Nc1ccc2c(c1)N(C(=O)CCN1CCN3CCCC3C1)c1ccccc1S2 (centres undefined),14,71*,0,34
SMILES,WT yeast gro inh,Lmaj promast,RAM network inh,CHOP inh
Cc1ccnc(SCCn2c(N3CC(C)OC(C)C3)nc3c2c(=O)n(C)c(=O)n3C)n1 (centres undefined),-6,-2,-1,44
CCN1CCN(C(=O)C(=O)c2c(C)[nH]c3ccccc23)CC1,-7,-5,1,-6
COc1ccc(CC2(CO)CCN(Cc3ccc4c(c3)CCO4)CC2)cc1,-8,79*,0,22
Cc1ccc(OCC(=O)NNC(=O)C(=O)N2CCCC2)c(C)c1,20,-4,0,-3
CCCNC(=S)N1CCC(C(=O)c2ccc(OC)cc2)CC1,14,-6,1,3
Cc1ccc(CN(c2ccc(C(=O)NCC3CCCO3)cc2)S(C)(=O)=O)cc1 (centres undefined),12,-3,0,14
COc1ccc2[nH]c(C)c(CCNC(=S)Nc3cccc(C)c3C)c2c1,18,61*,4,14
Cc1ccc(-n2cccc2C(=O)NS(=O)(=O)c2ccc(C)cc2)cc1,/,/,/,-1
O=C(Cc1ccccc1)c1c[nH]c(C(=O)NC2CCCC2)c1,-6,2,2,12
CN1CCN(C(=O)c2cnn3c(C(F)(F)F)cc(-c4ccc5c(c4)OCO5)nc23)CC1,98*,84*,0,-18
CC(=C1C(=O)c2ccccc2C1=O)N1CCN(C/C=C/c2ccccc2)CC1,7,83*,-1,29
Cc1cc(C(=O)CN2C(=O)NC3(CCCCC3)C2=O)c(C)n1-c1ccc2c(c1)OCO2,-17,-2,0,19
CCc1c(C)sc(NC(=O)c2ccco2)c1C(=O)N1CCOCC1,-4,-6,2,10
CCOc1ccc2[nH]c(=O)c(CN(CCN3CCOCC3)Cc3nnnn3C(C)(C)CC)cc2c1,3,1,0,-2
O=[N+]([O-])c1cc(/C=N\Nc2nc(-c3ccccc3)cs2)ccc1O,35,7,2,31
CC(C)(Oc1ccc(Cl)cc1)C(=O)OCn1nnc2ccccc2c1=O,1,-8,3,78*
Cc1csc(NC(=O)CSc2nnc(NC(=O)COc3ccc(Cl)cc3)s2)n1,0,46,4,93*
NS(=O)(=O)c1cccc(NC(=O)CN2CCN(Cc3ccc4c(c3)OCO4)CC2)c1,-13,53*,0,10
Cc1cc(C)c2[nH]c(=O)c(CN(Cc3ccc4c(c3)OCO4)Cc3nnnn3C3CCCC3)cc2c1,35,88*,5,57
Cc1ccc(S(=O)(=O)NCc2ccc(C(=O)NCCN(Cc3ccccc3)C(C)C)cc2)cc1,-19,67*,0,46
COc1ccc(-c2noc(CN(C)S(=O)(=O)c3ccccc3)n2)cc1OC,/,-1,/,/
CCCc1c(O)nc(SCC(=O)O)[nH]c1=O,-7,-6,3,76*
COC(=O)c1ccc(CSc2nc3ccccc3o2)cc1,4,-9,8.8*,44
COc1ccccc1-c1nc(C#N)c(NCCCn2ccnc2)o1,/,/,/,-6
O=C(O)/C=C(\Oc1ccccc1)C1(O)CCCCC1,/,/,/,8
SMILES,WT yeast gro inh,Lmaj promast,RAM network inh,CHOP inh
CCc1cc2cc(C)cc(C)c2nc1Cl,-7,0,3,40
CCN(CC(=O)Nc1ccc(N2CCOCC2)cc1)C(=O)COc1ccccc1OC,5,-3,0,9
O=c1c2ccccc2nc(SCc2nnc(-c3ccccc3Br)o2)n1-c1ccccc1,1,23,6,34
CCN(CC)c1ccc(/C=N/Nc2nc3ccccc3[nH]2)c(O)c1,-10,100*,1,83*
CC1CC/C(=C\c2ccc3c(c2)OCO3)C(=O)/C1=C/c1ccc2c(c1)OCO2 (centres undefined),27,45,10*,20
CCc1ccccc1NC(=O)CSc1ccsc1[N+](=O)[O-],9,47,4,16
c1ccc(C2OCC3(CO2)COC(c2ccccc2)OC3)cc1 (centres undefined),-14,-5,0,2
